ELG1 DNA repair: ELG1-dependent DNA repair inhibition. HEK293T ELG1-luciferase reporter, luminescence, 16 h; DNA damage induced by 5-fluorouridine. Potency, µM (titrated, usually from 46.1 µM), without a hit: top-dose activity change, negative = inhibition, usual class: inhibitors. 2.3% of 330,000 active; note: potency is the fitted concentration of half-maximal effect; nearly all actives have a fitted effect of over 55% in size
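Quantitative HTS, concentration-response format. 2,000 cells/well co-treated with 5-fluorouridine and compound, 16 hr in 5% CO2 at 37 °C; ONE-Glo luminescence read after 30 min.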
DT40 TDP1 CPT: growth inhibition of DT40 Tdp1-/-;hTDP1 cells with camptothecin (screen for TDP1 inhibitors). chicken DT40 Tdp1-/-;hTDP1 cells + 20 nM CPT, ATP luminescence, 48 h. Potency, µM (titrated, usually from 46.2 µM), for the others: top-dose activity change, negative = growth inhibition, most hits filed as inhibitors. 12% of 420,000 active. AID 686979; note: potency is the fitted concentration of half-maximal effect; nearly all actives have a fitted effect of over 55% in size
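Chicken DT40 Tdp1-/- cells complemented with human TDP1, 400 cells/well, exposed to compounds plus 20 nM camptothecin for at least 48 h at 37 C; viability read as ATP content by CellTiter-Glo luminescence.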
VP16 counter: counter-screen for ROR gamma inhibitors: Gal4-VP16 reporter | AID 2546 | Drosophila S2 Gal4-VP16 UAS-luciferase, luminescence, 20 h | Potency, µM (highest dose often 53.6 µM), for the others: at the highest dose activity, negative = inhibition, most hits filed as inhibitors | 3.5% of 310,000 active;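 note: Gal4-VP16 expression switched on by copper sulfate through the metallothionein promoter; potency is the fitted concentration of half-maximal effect; nearly all actives have a fitted effect of over 50% in size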
IL1B secr inh: inflammasome signaling inhibition, IL-1 beta readout; 4.7% of 360,000 active; activity change, % at 57.5 µM; THP-1 LPS/ATP IL-1B secretion, AlphaLISA, 16 h; hits give low values; in the data active = activity change below about -50%; inconclusive = mostly about -30% to -49%
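THP-1 cells pretreated 1 hr with compounds (up to 57.5 uM final), then stimulated with LPS (250 ng/mL final) plus ATP (1.25 mM final); secreted IL-1B measured by AlphaLISA after 16 hr, decreased signal indicating inhibition.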
RORgamma inh: ROR gamma (mouse) transcription inhibition; P51450; Drosophila S2 Gal4-RORgamma UAS-luciferase reporter, 20 h; Potency, µM (top dose mostly 53.6 µM), inactives show top-dose activity change, negative = inhibition, usual class: inhibitors; 5.4% of 310,000 active; AID 2551; note: potency is the fitted concentration of half-maximal effect; nearly all actives have a fitted effect of over 60% in size
Target sequence (P51450 whole entry, looked up, the tested form may be a part): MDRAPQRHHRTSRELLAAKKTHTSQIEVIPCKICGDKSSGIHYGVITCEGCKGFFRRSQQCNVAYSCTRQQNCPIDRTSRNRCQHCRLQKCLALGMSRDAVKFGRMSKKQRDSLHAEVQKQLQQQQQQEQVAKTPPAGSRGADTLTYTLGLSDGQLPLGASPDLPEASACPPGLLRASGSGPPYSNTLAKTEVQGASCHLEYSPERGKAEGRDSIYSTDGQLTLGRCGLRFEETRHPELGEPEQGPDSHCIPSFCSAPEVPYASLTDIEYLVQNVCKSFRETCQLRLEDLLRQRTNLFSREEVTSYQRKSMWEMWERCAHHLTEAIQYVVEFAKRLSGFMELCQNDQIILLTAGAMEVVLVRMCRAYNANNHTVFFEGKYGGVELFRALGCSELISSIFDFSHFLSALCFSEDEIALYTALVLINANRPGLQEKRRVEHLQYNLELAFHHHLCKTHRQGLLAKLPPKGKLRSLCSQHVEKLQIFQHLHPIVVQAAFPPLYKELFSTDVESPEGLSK
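Luciferase reporter read in Schneider cells carrying Gal4-RORγ (mouse) and UAS-Photinus luciferase; cells given compound 1 h before 700 uM copper sulfate induction, then incubated 20 h at ambient temperature.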
TDP1 cell noCPT: qHTS for Inhibitors of human tyrosyl-DNA phosphodiesterase 1 (TDP1): qHTS in cells in absence of CPT; DT40 Tdp1-/- hTDP1 cells, no CPT, ATP luminescence, 48 h; Potency, µM (titrated, usually from 46.2 µM), inactives show at the top dose activity change, negative = growth inhibition, actives largely listed as inhibitors; 15% of 420,000 active; note: potency is the fitted concentration of half-maximal effect; nearly all actives have a fitted effect of over 55% in size
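Stably hTDP1-transfected Tdp1-null chicken DT40 cells were treated with library compounds minus camptothecin and grown for at least 48 hr at 37 °C, after which cellular ATP was quantified by luminescence.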
* = called active by the depositor; ? = inconclusive; / = no result given; [ ] = another dose, or the depositor's remark. Sampled rows, rich in hits. Any-hit rate of the full collection: about 21%. Unless noted, calls come from the whole dose curve; as a rule, active = well fitted curve in the direction sought with a large enough effect; inconclusive = small, poorly fitted or top-dose-only effect, or another doubt; inactive = no such curve, though single readings can be large; an effect the other way counts as inactive or inconclusive. % is set by controls: 0 for no effect and ±100 for the full control effect.

SMILES | ELG1 DNA repair | DT40 TDP1 CPT | VP16 counter | IL1B secr inh | RORgamma inh | TDP1 cell noCPT
CCN(c1ccccc1)S(=O)(=O)c1ccc(C(=O)NCCc2ccc(S(N)(=O)=O)cc2)cc1 | -14% | 23µM* | 12% | 18 | 6% | ?
Cc1cc(C(F)F)n2nc(C(=O)Nc3cccc(Cl)c3C)nc2n1 | / | -3% | / | / | / | -2%
COCCNCC(O)CON=C1c2ccccc2-c2ccccc21 (stereo not drawn) | -2% | ? | 0% | -77* | -19% | ?
Cc1ccc(NC(=S)NC2CCSc3ccccc32)cc1C (stereo not drawn) | -20% | 16µM* | 4µM* | -81* | 3.5µM* | ?
CC(C)(C)c1cc(CCC(=O)Nc2ccncc2)cc(C(C)(C)C)c1O | / | -16% | / | ? | / | -22%
CC(C)Nc1ncnc2c1ncn2[C@H]1CN(Cc2ccc(Cl)cc2)C[C@@H](CO)O1 | / | ? | / | 2 | / | ?
CCc1cc(C(=O)OC)c(NC(=O)CC2Nc3cc(C)c(C)cc3NC2=O)s1 (stereo not drawn) | ? | -13% | -6% | 0 | 6% | -8%
Cc1ccnn1CCC(=O)N1CCCC(Nc2ccc(F)c(F)c2)C1 (stereo not drawn) | 7% | -7% | 5% | 0 | 13% | ?
CCN1C(=O)c2cccc3c(S(=O)(=O)Nc4ccccc4)ccc1c23 | ? | ? | ? | 94 | -36% | ?
Cc1c(C(=O)N2CCCC(C)C2)sc2ncnc(NCCN3CCCCC3)c12 (stereo not drawn) | / | -2%[9.04 µM] | / | / | / | -24%
CC(C)NC(=O)N(C)C[C@H]1Oc2c(NC(=O)Nc3ccc4c(c3)OCO4)cccc2C(=O)N([C@H](C)CO)C[C@@H]1C | ? | ? | / | -5 | / | ?
Cc1oc(-c2ccccc2Cl)nc1CSCC(=O)NC1CCCC1 | -24% | -3% | 0% | ? | -32% | -8%
O=C1CC(c2ccccc2)NN1 (stereo not drawn) | 11% | ? | / | 18 | / | ?
CC(=O)c1c(N2CCN(c3ccc(F)cc3)CC2)nc(=S)n(Cc2ccccc2)c1C | ? | ? | -27% | ? | ? | ?
CN(C(=O)c1cc2c(s1)-c1ccccc1S(=O)(=O)C2)c1ccccc1F | ? | -23% | 7% | -17 | 24% | ?
COCc1cc(=O)[nH]c(/N=C(\N)Nc2cccc(C)c2)n1 | -11% | -7% | 0% | -9 | 2% | 1%
Cn1cnc([N+](=O)[O-])c1Oc1ccc2ccccc2c1 | -10% | 8.2µM* | ? | -103* | -33% | ?
CN(C(=S)NC1CCCCC1)C1(c2ccccc2Cl)CCCCC1=O (stereo not drawn) | 21% | -22% | ? | -15 | 13µM* | ?
COc1cccc(Oc2cn[nH]c2-c2ccc(OCC(=O)NN)cc2O)c1 | 10% | ? | -6% | -3 | -24% | ?
O=C(COn1nnc2ccc(C(F)(F)F)cc21)Nc1nnc(-c2ccccc2)o1 | 1% | ? | 4.5µM* | 11 | 7.1µM* | ?
O=C1N/C(=C/c2cccn2-c2ccc(F)cc2)C(=O)N1Cc1ccccc1F | 19% | 1% | -9% | -4 | 2% | ?
Cc1ccc(NC(=O)Cn2ncc(Cl)c(Cl)c2=O)cc1S(=O)(=O)N1CCCCC1 | 15µM* | 7.3µM* | / | -75* | / | 3.3µM*
CCC(=O)N1CCCC1(C)C(=O)NCc1ccc(SC)cc1 (stereo not drawn) | / | -10% | / | -18 | / | -8%
O=C1CCC[C@@H]2C[C@@]3(C[C@@H]4CCN1[C@H]24)Nc1cc(Cl)ccc1NC3=NC1CCCCC1 | / | ? | / | 23 | / | ?
CCc1ccc(C(=O)c2cn(CC(=O)Nc3ccc(F)cc3)c3cc4c(cc3c2=O)OCO4)cc1 | / | ? | / | / | / | -26%
SMILES | ELG1 DNA repair | DT40 TDP1 CPT | VP16 counter | IL1B secr inh | RORgamma inh | TDP1 cell noCPT
N#CC(C#N)=C(Nc1ccc(F)cc1)SCc1cccc(F)c1 | ? | 2.6µM* | 14µM* | ? | ? | 2.6µM*
CCOC(=O)[C@@H]1[C@H]2COc3ccc(Br)cc3[C@H]2N2C(=O)N(c3ccc(C(F)(F)F)cc3)C(=O)[C@]12C | -9% | ? | / | 7 | / | 12µM*
COc1cc(-c2cc(NC=O)c3ncc(-c4ccc(F)cc4)n3c2)cc(OC)c1OC | / | ? | / | -24 | / | ?
COc1ccc(-c2cn(-c3ccc(SC(F)F)cc3)c3[n+]2CCC3)cc1OC | -7% | ? | -10% | 2 | 1% | 18µM*
CN(C)Cc1ccccc1Sc1cccc2ccccc12 | -16% | ? | 14µM* | ? | 10µM* | ?
NC(=O)c1ccccc1OCC(=O)N1CCCc2ccccc21 | 19% | ? | 1% | 48 | 14% | ?
COCCN1C(=O)c2[nH]nc(-c3ccccc3O)c2C1c1ccc(OCc2ccccc2)c(OC)c1 (stereo not drawn) | / | ? | / | / | / | 8.2µM*
Cc1cc(C(C)(C)C)oc1C(=O)N(CC(=O)NC1CCCC1)c1cccc(C(F)(F)F)c1 | -19% | 18µM* | -18% | -21 | -1% | ?
Cc1ccc(S(=O)(=O)Nc2cccc3ccc(C)nc23)cc1 | / | / | ? | / | 3.2µM* | /
Cc1ccc([C@@H]2CC(=O)[C@@H]3CN(S(=O)(=O)c4ccc(C)cc4)[C@H](c4ccc(Cl)cc4)C[C@@H]3N2S(=O)(=O)c2ccc(Cl)cc2)cc1 | / | -18% | / | 23 | / | ?
CC1CC(C)CN(C(=O)Cn2c(SCC(=O)N3CCc4ccccc4C3)nc3ccccc32)C1 (stereo not drawn) | ? | ? | -2% | -24 | ? | 21µM*
Cc1ccc(S(=O)(=O)Nc2cccc(C(=O)NCC(c3ccccc3)N(C)C)c2)cc1F (stereo not drawn) | 5% | -15% | / | ? | / | ?
O=C(Nc1ccccc1[N+](=O)[O-])OCC=Cc1ccccc1 | / | 1% | / | -54* | / | ?
COc1ccccc1OCCCN1C(=O)C(=O)c2cccc(C)c21 | -9% | 4.6µM* | ? | 21 | -14% | 1.5µM*
O=C(CNC(=O)C1CCCCC1)Nc1cc(Cl)ccc1Cl | 0% | -6% | -4% | 89 | 11% | -24%
N#Cc1ccc(-c2cn(-c3ccccc3)c3[n+]2CCCS3)cc1 | -3% | 5% | 7% | 13 | -8% | -23%
CC(=O)c1ccc(N2CCN(C(=O)C3CCC3)CC2)cc1 | ? | -4% | -1% | -1 | 22% | 0%
CC(=O)NS(=O)(=O)c1ccc2c(c1)C(=O)c1cc(S(=O)(=O)NC(C)=O)ccc1-2 | -9% | 13% | -5% | 16 | -4% | -2%
CC1CCc2nc(NC(=O)CN3CCOCC3)sc2C1 (stereo not drawn) | ? | 2% | 5% | 13 | 38% | -20%

High-throughput results from PubChem BioAssay.
